# Screening data (PubChem BioAssay)
# Most compounds without a hit are left out; they make up all but 2.3% or so of the library.
# Pol beta inh = inhibitors of human DNA polymerase beta; Pol beta primer extension/strand displacement, fluorescence kinetic; Potency, µM (doses to about 114 µM), for the others: top-dose activity change, negative = inhibition, most hits filed as inhibitors; P06746; 340,000 compounds, 1.3% hits; note: % is set by controls: 0 for no effect and ±100 for the full control effect
#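 Reaction started by 50 nM substrate onto compound-treated Pol beta (10 nM, 15 min preincubation, room temperature); plates read at 0 min and 10 min. Normalized concentration-effect data fitted by four-parameter Hill equation.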
# POLH inh = blocks human DNA polymerase eta activity | 390,000 compounds, 1.2% hits | Potency, µM (highest dose often 114 µM), for the others: top-dose activity change, negative = inhibition, actives largely listed as inhibitors | Q9Y253 | recombinant Pol eta, fluorescent DNA replication assay | AID 588591; note: % is set by controls: 0 for no effect and ±100 for the full control effect
# Target sequence (Q9Y253 whole entry, looked up): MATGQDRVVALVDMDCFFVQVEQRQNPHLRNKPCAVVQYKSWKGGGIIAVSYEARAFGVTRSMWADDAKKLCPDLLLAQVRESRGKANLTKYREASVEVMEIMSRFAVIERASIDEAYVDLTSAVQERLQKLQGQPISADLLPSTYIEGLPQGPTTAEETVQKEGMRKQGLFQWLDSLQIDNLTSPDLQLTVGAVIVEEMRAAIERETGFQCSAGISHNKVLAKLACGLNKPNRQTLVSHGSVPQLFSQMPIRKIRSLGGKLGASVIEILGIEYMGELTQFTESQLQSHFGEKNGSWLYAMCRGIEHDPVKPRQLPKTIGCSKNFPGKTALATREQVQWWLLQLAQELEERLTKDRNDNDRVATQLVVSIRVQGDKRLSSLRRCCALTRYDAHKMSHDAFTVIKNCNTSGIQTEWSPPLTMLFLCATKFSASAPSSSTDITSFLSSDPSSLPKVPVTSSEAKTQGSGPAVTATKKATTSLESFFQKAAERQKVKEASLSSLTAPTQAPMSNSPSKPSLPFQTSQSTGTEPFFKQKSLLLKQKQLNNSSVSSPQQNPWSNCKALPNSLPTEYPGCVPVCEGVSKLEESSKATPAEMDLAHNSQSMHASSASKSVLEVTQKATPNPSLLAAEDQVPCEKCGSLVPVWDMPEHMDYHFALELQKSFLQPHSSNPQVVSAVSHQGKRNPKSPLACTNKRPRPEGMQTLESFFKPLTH
#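 Fluorescent replication assay: 50 nM final substrate added after a 15 min room-temperature compound preincubation with 10 nM enzyme. Signal taken at 0 min and again at 10 min.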
# WRN helicase inh = blocks human WRN helicase | WRN helicase unwinding, fluorescent forked duplex, kinetic | Potency, µM (series often up to 114 µM), for inactives: at the highest dose activity change, negative = inhibition, hits mostly inhibitors | 360,000 compounds, 0.46% hits | Q14191; note: % is set by controls: 0 for no effect and ±100 for the full control effect; nearly all actives have a fitted effect of over 55% in size
#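 Fluorescence dequenching readout, ex 525 nm/em 598 nm, kinetic mode: forked duplex DNA (100 nM final) with adjacent fluorophore and quencher unwound by WRN (20 nM final) with 2 mM ATP. Compound preincubation 15 min, room temperature.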
# Pol iota inh = DNA polymerase iota (human) inhibition | Q9UNA4 | Pol iota fluorescent replication assay, 10 min | Potency, µM (titrated, usually from 115 µM), for inactives: at the top dose activity, negative = inhibition, actives largely listed as inhibitors | 390,000 compounds, 1% hits | AID 588590
#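 Fluorescent replication assay read twice, at 0 min and 10 min after adding 50 nM (final) substrate. Enzyme (10 nM) and compounds were first incubated 15 min at room temperature; enzyme-free buffer wells were negative controls.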
# POLK inh = blocks human DNA polymerase kappa activity; Q9UBT6; purified Pol kappa, fluorescent DNA synthesis assay, 10 min; Potency, µM (top dose mostly 107 µM), for the others: top-dose activity, negative = inhibition, most hits filed as inhibitors; 400,000 compounds, 0.53% hits; AID 588579; note: % is set by controls: 0 for no effect and ±100 for the full control effect
#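 Enzyme at 10 nM met test compounds for 15 min at room temperature. Substrate addition (50 nM final) began the reaction, which was monitored by fluorescence at 0 and 10 min.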
# * = called active by the depositor; i = inactive; ? = inconclusive; nt = no result given; ! = not confirmed by another sample; [ ] = dose if it differs, or a comment. Calls come from the whole dose curve; as a rule, active = well fitted curve in the direction sought with a large enough effect; inconclusive = small, poorly fitted or top-dose-only effect, or another doubt; inactive = no such curve, though single readings can be large; an effect the other way counts as inactive or inconclusive. Potency is the fitted concentration of half-maximal effect.
SMILES,Pol beta inh,POLH inh,WRN helicase inh,Pol iota inh,POLK inh
O=C(CSc1ccccc1)Nc1ccc(-c2nc3ccccc3[nH]2)cc1,7.1µM*,?,-32%,?,?
Cc1ccc(C(=O)NCc2ccco2)cc1S(=O)(=O)N1CCCCC1,40µM*,?,-23%[57.1 µM],?,?
Cc1ccc(OCc2cc(=O)n3c(-c4ccccc4)csc3n2)cc1,20µM*,?,nt,56µM*,?
Cc1ccccc1C1C2=C(Nc3[nH]n(-c4ccccc4)c(=O)c31)c1ccccc1C2=O (stereo unspecified),-8%,nt,nt,nt,nt
CCCCCCCCCCCCCCCC[n+]1ccc(/C=C/c2c[nH]c3ccccc23)c2ccccc21,nt,nt,nt,i,95%
O=C(Nc1nnc(SCc2ccc(F)cc2)s1)C1CC(=O)N(c2ccc3c(c2)OCCO3)C1 (stereo unspecified),3%,-6%,-4%,-8%,-6%
O=C(N/N=C/c1ccccn1)c1cc(-c2cccc3ccccc23)n[nH]1,1%,14%,1%,31%,-2%
COc1ccc(OC)c(/C=N/NC(=O)c2ccc3nc[nH]c3c2)c1,-7%,-20%,10%,2%,-11%
NS(=O)(=O)c1cccc(NC(=O)CSc2ncnc3ccccc23)c1,1%,3%,-8%,17%,-8%
Cc1cc(C)c2nc(N(Cc3cccnc3)C(=O)c3cccs3)sc2c1,3%,?,nt,8%,-13%[60.1 µM]
O=c1c2cc(N3CCOCC3)ccc2[nH]c(=S)n1Cc1ccc(Cl)cc1,2%,-6%,-7%,-6%,-4%
CCc1ccc(NC(=O)CCc2nc3sc4c(c3c(=O)[nH]2)CCCC4)cc1,nt,45µM*,-4%[11.6 µM],?,?
COc1ccc(NC(=O)NNC(=O)c2ccc(-c3ccccc3)cc2)cc1,7.9µM*,-16%,-8%,?,-17%
COc1ccc(N2CCN(C(c3ccc(C)cc3)c3nnnn3C(C)(C)C)CC2)cc1 (stereo unspecified),nt,nt,nt,10%,7%
CCCC(=O)Nc1ccc(N2CCCCC2)cc1,16%,-6%,11%,7%,-10%
CC(C)c1nc2ccc(C(=O)Nc3ccccc3F)cc2o1,13%,-21%,nt,26%,-15%[60.1 µM]
CCCCNC(=O)CSc1nnc(Cc2ccc(Cl)c(Cl)c2)c(=O)[nH]1,-10%,12%,-7%,?,89µM*
CCS(=O)(=O)N1CCc2cc(C(=O)Nc3ccc(OC)c(Cl)c3)ccc21,-11%,-17%,nt,107%,-10%
O=C(Nc1ccc(N2CCN(C(=O)c3ccccc3)CC2)cc1)c1ccc([N+](=O)[O-])o1,25µM*,?,-8%[11.6 µM],?,-20%
CN(C)c1ccc(CC2C(=O)Nc3ccccc32)cc1 (stereo unspecified),-5%,-19%,-19%,25µM*,-12%
CN(C)c1ccc(/C=C/c2ccnc3c(-c4ccccc4)cccc23)cc1,nt,nt,nt,-6%,-3%
Cc1ccc(-c2nc3ncccc3o2)cc1NC(=O)c1ccc([N+](=O)[O-])o1,-6%,-10%,4%,-2%,-10%
C#CCOCCOCCOCCNc1nc(N2CCN(C(=O)CCCCCCCCCCNC(=O)[C@H]([C@@H](C)CC)n3cc(CCCCN=C(N)N)nn3)CC2)nc(N2CCN(C(=O)CCCCCCCCCCNC(=O)[C@@H]([C@H](C)O)n3cc(C)nn3)CC2)n1,nt,?,56µM*,?,?
O=C(/C=C/c1ccccc1)c1ccc2ccccc2c1,nt,-17%,-11%[11.6 µM],22µM*,-12%
CC(C)(C)NC(=O)c1cc(F)c(F)cc1Cl,89µM*,-5%,2%,8%,0%
SMILES,Pol beta inh,POLH inh,WRN helicase inh,Pol iota inh,POLK inh
CC1CCCCC1NC(=O)CSc1ccsc1[N+](=O)[O-] (stereo unspecified),-12%,-17%,-17%,6%,-3%
COc1ccc(-c2csc(Nc3ccc(S(=O)(=O)Nc4cc(OC)nc(OC)n4)cc3)n2)cc1,5%,89µM*,-52%,-12%,-9%
Cc1ccc(NC(=O)c2cc(-c3cccs3)nc3ccccc23)nc1,?,-16%,-11%,-18%,-3%
Cc1cccc(/C=N/NC(=O)c2cc(Br)ccc2OCc2ccccc2)n1,45µM*,-24%,-29%,?,-16%
Clc1ccc(-c2csc3ncnc(Sc4nnnn4C4CC4)c23)cc1,nt,nt,nt,-17%,-2%
COc1ccc(C(=O)NCC(=O)OCC(=O)c2cccc3ccccc23)cc1,nt,nt,nt,-7%,-10%
O=C(NCc1cccs1)c1cc(-c2ccncc2)nc2ccc(Br)cc12,40µM*,nt,nt,nt,nt
COc1ccc(C=NNc2ccc(S(=O)(=O)Nc3ccccc3C(=O)O)cc2[N+](=O)[O-])c(OC)c1,nt,50µM*,?,?,?
CCOC(=O)c1ccc(CC(=O)c2ccc(O)c(O)c2O)o1,1.1µM*,?,?,1µM*,1.6µM*
COc1ccc(NC(=O)C2=CC(c3cccs3)=NS(=O)(=O)N2C)cc1,32µM*!,-4%,-3%,19%,5%
COc1ccc(-c2nc3ccc(NC(C)=O)cc3c(=O)n2Cc2ccccc2)cc1COc1ccc(NC(C)=O)cc1,nt,nt,nt,-11%,-19%
O=C(N/N=C/c1ccc(OC(=O)c2cccs2)cc1)c1cccc(F)c1,8.9µM*,-26%,-18%,-15%[58.9 µM],-24%
O=S(=O)(c1ccc(Br)cc1)c1nc(-c2ccco2)oc1SCc1ccccc1Cl,13%,-1%,nt,79µM*,?
CCN1C(=O)c2cccc3c(S(=O)(=O)NCc4ccco4)ccc1c23,1%,-12%,-16%,32µM*,-15%
Nc1c(C(=O)OCC(=O)Nc2cccc([N+](=O)[O-])c2)[nH]c(=O)[nH]c1=O,nt,25µM*,?,?,-32%
CC(=O)N1CCc2cc(S(=O)(=O)NC(C(=O)NC3CCCc4ccccc43)C(C)C)ccc21 (stereo unspecified),32µM*,-9%,-15%,-14%,-11%
COc1cc(NC(=O)c2ccnc(N)c2)cc(C(=O)Nc2cccc(C(F)(F)F)c2)c1,0%,-12%,5%[11.6 µM],?,-3%
CS(=O)(=O)c1ccc2nc(NC(=O)Nc3ccccc3F)sc2c1,49%,-1%,4%,-10%,12%
O=C(CNC(=O)C(c1ccccc1)c1ccccc1)OCC(=O)c1cccc2ccccc12,nt,nt,nt,18%,10%
Nn1c(SCC(=O)Nc2cc(C(F)(F)F)ccc2Cl)nncc1=O,5%,?,?,79µM*,?
O=C1Nc2ccccc2Oc2cc([N+](=O)[O-])ccc21,?,50µM*,-11%[11.6 µM],-23%,-27%
